Test results as given in PubChem BioAssay (Tox21).
Results filed as inconclusive are left out. Where a call stands in place of a potency, no number is given. Active and inactive are the calls of the source. Unless noted, the call rests on the fitted dose curve.

What was measured:
[1] = Nuclear factor erythroid 2-related factor 2/antioxidant responsive element (Nrf2/ARE) small molecule agonists: qHTS cell viability counter screen in human keratinocytes (AID 1919968; active means well fitted curve in the direction sought with a large enough effect in the repeat runs; an effect the other way counts as inactive or inconclusive; further: nearly all actives have a fitted effect of over 55% in size; further: potency means the concentration at half of the fitted maximal effect)
Procedure, shortened: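 KeratinoSens HaCaT cells, 1,500/well, preincubated 5 h, then exposed to compounds in DMSO for 23 h at 37 C/5% CO2. Viability read as CellTiter-Fluor fluorescence after 1 h, in the same wells as the ARE-luciferase read.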

[2] = Nuclear factor erythroid 2-related factor 2/antioxidant responsive element (Nrf2/ARE) small molecule agonists: luciferase reporter gene qHTS assay in human keratinocytes (AID 1919969); further: nearly all actives have a fitted effect of over 35% in size; further: potency means the concentration at half of the fitted maximal effect
[3] = biological target: Gonadotropin-releasing hormone receptor (Homo sapiens) (UniProt P30968); assay: Human gonadotropin-releasing hormone receptor (GnRHR) small molecule agonists, calcium flux assay in GnRHR-HEK293 cells (AID 1920063); further: nearly all actives have a fitted effect of over 35% in size; further: potency means the concentration at half of the fitted maximal effect
Procedure, shortened: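 HEK293 cells stably expressing human GnRHR were dye-loaded for 1 h at 37 C. Compound was added in agonist mode and fluorescence (Ex/Em 480/540) recorded kinetically for 3 min. Fifteen concentrations, triplicates.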

[4] = G protein-coupled receptor (GPCR) small molecule agonists, calcium flux assay: HEK293 wild type cell line counter screen (AID 1920065)
Procedure, shortened: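 Wild-type HEK293 cells plated 18 h, loaded with calcium dye 1 h at 37 C, then compounds added in agonist mode (ATP as positive control). Kinetic fluorescence Ex/Em 480/540 recorded 3 min at 1 sec intervals; 15 concentrations, triplicate.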

[5] = p53 small molecule agonists, cell-based qHTS assay with rat liver microsomes (AID 1963578)
Procedure, shortened: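 Read-out is beta-lactamase reporter fluorescence (LiveBLAzer, 2 h, room temperature, dark) in p53RE-bla cells treated 16 h at 37 C with compound, rat liver microsomes and NADPH, both 0.5 mg/mL final.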

[6] = p53 small molecule agonists, cell-based qHTS assay with human liver microsomes: qHTS cell viability counter screen (AID 1963579); further: nearly all actives have a fitted effect of over 45% in size; further: potency means the concentration at half of the fitted maximal effect
Procedure, shortened: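 Cells carrying the p53 response-element beta-lactamase reporter are treated for 16 h at 37 C with test compounds in the presence of human liver microsomes and NADPH (both 0.5 mg/mL final); ATP-based CellTiter-Glo luminescence then reports viability.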

[7] = p53 small molecule agonists, cell-based qHTS assay with rat liver microsomes: qHTS cell viability counter screen (AID 1963580); further: nearly all actives have a fitted effect of over 45% in size
Procedure, shortened: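 p53RE-bla HCT-116 cells were exposed 16 h at 37 C to compounds with rat liver microsomes (0.5 mg/mL) and NADPH (0.5 mg/mL). Viability was measured in the same wells as ATP content by CellTiter-Glo luminescence.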

[8] = p53 small molecule agonists, cell-based qHTS assay: qHTS cell viability counter screen (AID 1963581); further: nearly all actives have a fitted effect of over 45% in size
Procedure, shortened: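 p53RE-bla HCT-116 cells, compounds added 5 h after plating and incubated 16 h at 37 C. Cytotoxicity measured in the same wells as intracellular ATP by CellTiter-Glo luminescence after 30 min at room temperature.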

[9] = biological target: 5-hydroxytryptamine receptor 2A (Homo sapiens) (UniProt P28223); assay: 5-hydroxytryptamine receptor 2A (HTR2A) small molecule agonists, cell-based qHTS assay (AID 1963587); further: nearly all actives have a fitted effect of over 30% in size; further: potency means the concentration at half of the fitted maximal effect
Procedure, shortened: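 CHO cells stably expressing human HTR2A, plated 18 h, loaded with calcium dye 1 h at 37 C. Agonist mode: compounds added and intracellular calcium fluorescence recorded kinetically for 2 min at 1 sec intervals.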

[10] = biological target: Muscarinic acetylcholine receptor M1 (Homo sapiens) (UniProt P11229); assay: Cholinergic receptor muscarinic 1 (CHRM1) small molecule antagonists, cell-based qHTS assay (AID 1963588); further: nearly all actives have a fitted effect of over 40% in size; further: potency means the concentration at half of the fitted maximal effect
Procedure, shortened: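 CHRM1-CHO calcium-flux assay, antagonist mode. Cells were seeded 18 h, dye-loaded 1 h at 37 C and given compound for 5 min at RT, then acetylcholine was added at 50nM. FDSS fluorescence was read 3 min; 15 concentrations, three runs.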

[11] = biological target: D(2) dopamine receptor (Homo sapiens) (UniProt P14416); assay: Dopamine D2 receptor (DRD2) small molecule agonists, cell-based qHTS assay (AID 1963594); further: nearly all actives have a fitted effect of over 35% in size
Procedure, shortened: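 HEK293 cells stably expressing human DRD2, pre-treated with PDE inhibitor Ro20-1724 (0.1 mM final) and compound 10 min at room temperature, then stimulated with NKH477 (200nM […]) for 30 min. cAMP read by HTRF (665/620 nm).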

[12] = biological target: 5-hydroxytryptamine receptor 2A (Homo sapiens) (UniProt P28223); assay: 5-hydroxytryptamine receptor 2A (HTR2A) small molecule antagonists, cell-based qHTS assay (AID 1963586); further: nearly all actives have a fitted effect of over 45% in size; further: potency means the concentration at half of the fitted maximal effect
Procedure, shortened: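 Antagonist-mode intracellular calcium assay: DOI (4 nM) added after 5 min compound pre-incubation at room temperature to dye-loaded HTR2A-CHO cells. Fluorescence followed for 3 min, sampled every second.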

[13] = biological target: Muscarinic acetylcholine receptor M1 (Homo sapiens) (UniProt P11229); assay: Cholinergic receptor muscarinic 1 (CHRM1) small molecule agonists, cell-based qHTS assay (AID 1963589); further: nearly all actives have a fitted effect of over 35% in size
Procedure, shortened: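 CHO cells stably expressing human CHRM1 were loaded with calcium dye for 1 h at 37 C, then compound was added in agonist mode. Intracellular calcium fluorescence was followed kinetically at 1 s intervals. Fifteen concentrations were tested in three independent runs.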

[14] = cAMP Responsive Elements (CRE) small molecule agonists, cell-based qHTS assay (AID 1963590)
Procedure, shortened: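 CRE-bla HEK 293T cells, 2,000/well in DMEM with 10% dialyzed FBS and 25 mM HEPES, pre-incubated 18 h at 37 C, then exposed to compound 3 h at 37 C. Beta-lactamase reporter read with LiveBLAzer B/G FRET substrate after 2 h at room temperature.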

[15] = cAMP Responsive Elements (CRE) small molecule antagonists, cell-based qHTS assay (AID 1963591; active means well fitted inhibition curve with a large enough effect in the signal ratio in the repeat runs, not every such curve was filed as active; the % refers to the signal ratio; further: potency means the concentration at half of the fitted maximal effect)
Procedure, shortened: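 CRE-bla HEK293T cells plated 18 h, then given compound plus NKH477 at 0.25 uM final for 3 h at 37C. Beta-lactamase reporter read with LiveBLAzer B/G FRET substrate after 2 h at room temperature.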

[16] = biological target: Beta-2 adrenergic receptor (Homo sapiens) (UniProt P07550); assay: Adrenergic beta2 receptor (ADRB2) small molecule antagonists, cell-based qHTS assay (AID 1963592); further: nearly all actives have a fitted effect of over 50% in size; further: potency means the concentration at half of the fitted maximal effect
Procedure, shortened: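 Cells (CHO, stable ADRB2 overexpression) incubated 18-20hr at 37C; compounds added from DMSO; agonist mix (1nM isoproterenol, 100uM IBMX, 25uM Ro-20-1724) added; 0.5hr RT; d2-cAMP and anti-cAMP-cryptate added; 1hr RT; 665/615 nm read.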

[17] = biological target: Beta-2 adrenergic receptor (Homo sapiens) (UniProt P07550); assay: Adrenergic beta2 receptor (ADRB2) small molecule agonists, cell-based qHTS assay (AID 1963593);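 further: CHO cells stably overexpressing human ADRB2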
Procedure, shortened: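 CHO cells stably over-expressing ADRB2 were plated overnight at 37C, then dosed with compounds plus a stimulation mix containing 100uM IBMX and 25uM Ro-20-1724 for 0.5hr at room temperature. cAMP was measured by HTRF competition, 1hr.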

[18] = biological target: D(2) dopamine receptor (Homo sapiens) (UniProt P14416); assay: Dopamine D2 receptor (DRD2) small molecule antagonists, cell-based qHTS assay (AID 1963595; active means well fitted inhibition curve with a large enough effect in the signal ratio in the repeat runs, with a control signal flat; the % refers to the signal ratio; further: potency means the concentration at half of the fitted maximal effect)
Procedure, shortened: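 Human DRD2 antagonist qHTS measuring cAMP by HTRF. The cells are exposed to compound for 10 min, then to NKH477 (200 nM) and quinpirole (12 nM) for 30 min at RT, with Ro20-1724 (0.1 mM) present throughout.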

[19] = p53 small molecule agonists, cell-based qHTS assay (AID 1963582; active means well fitted activation curve with a large enough effect in the signal ratio in the repeat runs, not every such curve was filed as active; the % refers to the signal ratio)
Procedure, shortened: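 p53RE-bla reporter cells, compounds added in DMSO after 5 h plating, incubated 16 h at 37 C. Beta-lactamase read via 2 h room-temperature LiveBLAzer B/G FRET substrate, fluorescence intensity.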

[20] = biological target: KiSS-1 receptor (Homo sapiens) (UniProt Q969F8); assay: Human kisspeptin (KISS1R) small molecule agonists, calcium flux assay in KISS1R-HEK293 cells (AID 1920064; active means well fitted curve in the direction sought with a large enough effect in the repeat runs; an effect the other way counts as inactive or inconclusive)
Procedure, shortened: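 HEK293 cells stably expressing human KISS1R were loaded with calcium dye for 1 h at 37 C, then given compound; fluorescence (Ex/Em 480/540) was read kinetically for 3 min. Fifteen concentrations, triplicate.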

Chain of 5-hydroxytryptamine receptor 2A (Homo sapiens) (P28223 whole entry, looked up): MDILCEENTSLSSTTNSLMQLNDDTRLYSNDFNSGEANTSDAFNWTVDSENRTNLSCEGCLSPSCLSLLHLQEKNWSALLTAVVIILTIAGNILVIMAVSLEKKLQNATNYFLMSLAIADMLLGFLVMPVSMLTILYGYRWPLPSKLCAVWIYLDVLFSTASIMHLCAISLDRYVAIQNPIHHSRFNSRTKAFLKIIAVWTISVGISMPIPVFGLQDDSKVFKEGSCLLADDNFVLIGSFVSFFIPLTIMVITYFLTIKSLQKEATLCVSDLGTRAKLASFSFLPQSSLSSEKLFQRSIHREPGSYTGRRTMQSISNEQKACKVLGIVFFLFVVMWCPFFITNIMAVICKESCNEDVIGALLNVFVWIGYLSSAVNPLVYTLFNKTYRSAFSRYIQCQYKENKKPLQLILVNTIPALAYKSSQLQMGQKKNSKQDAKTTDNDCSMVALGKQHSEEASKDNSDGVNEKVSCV
Chain of KiSS-1 receptor (Homo sapiens) (Q969F8 whole entry, looked up): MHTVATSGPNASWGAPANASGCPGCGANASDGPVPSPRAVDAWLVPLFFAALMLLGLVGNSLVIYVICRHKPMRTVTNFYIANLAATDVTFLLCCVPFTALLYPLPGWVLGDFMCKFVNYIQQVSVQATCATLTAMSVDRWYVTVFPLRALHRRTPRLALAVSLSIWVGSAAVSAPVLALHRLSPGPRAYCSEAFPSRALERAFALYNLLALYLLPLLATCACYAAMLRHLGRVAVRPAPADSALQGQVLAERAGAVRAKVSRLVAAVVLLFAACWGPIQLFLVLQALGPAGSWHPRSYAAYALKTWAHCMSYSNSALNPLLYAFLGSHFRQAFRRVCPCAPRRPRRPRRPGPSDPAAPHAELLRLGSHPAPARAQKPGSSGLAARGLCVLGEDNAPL
Chain of Muscarinic acetylcholine receptor M1 (Homo sapiens) (P11229 whole entry, looked up): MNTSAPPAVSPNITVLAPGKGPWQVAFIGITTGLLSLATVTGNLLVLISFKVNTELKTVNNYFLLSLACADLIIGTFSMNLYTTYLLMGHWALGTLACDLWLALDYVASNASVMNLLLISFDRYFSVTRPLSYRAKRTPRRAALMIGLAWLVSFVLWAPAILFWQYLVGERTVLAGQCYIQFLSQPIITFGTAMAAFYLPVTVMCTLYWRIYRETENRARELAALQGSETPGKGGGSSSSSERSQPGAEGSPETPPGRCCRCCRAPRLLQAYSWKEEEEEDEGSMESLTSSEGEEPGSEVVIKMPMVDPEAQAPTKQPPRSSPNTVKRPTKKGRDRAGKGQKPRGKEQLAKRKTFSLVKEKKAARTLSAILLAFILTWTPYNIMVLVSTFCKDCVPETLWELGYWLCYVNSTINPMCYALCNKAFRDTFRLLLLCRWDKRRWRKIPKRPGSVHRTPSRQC
Chain of Gonadotropin-releasing hormone receptor (Homo sapiens) (P30968 whole entry, looked up): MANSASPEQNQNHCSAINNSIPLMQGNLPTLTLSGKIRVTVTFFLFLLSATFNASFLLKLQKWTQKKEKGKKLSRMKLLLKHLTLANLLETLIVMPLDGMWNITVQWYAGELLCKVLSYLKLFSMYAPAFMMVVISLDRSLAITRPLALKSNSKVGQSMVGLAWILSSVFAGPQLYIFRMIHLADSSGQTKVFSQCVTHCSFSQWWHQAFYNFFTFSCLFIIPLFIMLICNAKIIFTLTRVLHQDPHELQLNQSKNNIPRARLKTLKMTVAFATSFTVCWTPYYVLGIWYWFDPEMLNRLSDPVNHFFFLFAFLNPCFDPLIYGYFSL
Chain of D(2) dopamine receptor (Homo sapiens) (P14416 whole entry, looked up): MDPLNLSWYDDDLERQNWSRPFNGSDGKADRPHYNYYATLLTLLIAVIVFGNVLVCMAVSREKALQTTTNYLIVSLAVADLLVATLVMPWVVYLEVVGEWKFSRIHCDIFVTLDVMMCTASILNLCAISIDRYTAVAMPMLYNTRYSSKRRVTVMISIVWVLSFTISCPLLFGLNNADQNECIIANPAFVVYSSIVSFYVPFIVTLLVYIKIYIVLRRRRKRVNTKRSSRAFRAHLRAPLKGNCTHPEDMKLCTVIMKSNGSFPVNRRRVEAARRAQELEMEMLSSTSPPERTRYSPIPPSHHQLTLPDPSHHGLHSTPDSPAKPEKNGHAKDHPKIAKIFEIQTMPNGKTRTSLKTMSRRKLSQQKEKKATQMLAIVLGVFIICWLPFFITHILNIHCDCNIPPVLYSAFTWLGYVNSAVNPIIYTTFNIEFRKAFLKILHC
Chain of Beta-2 adrenergic receptor (Homo sapiens) (P07550 whole entry, looked up): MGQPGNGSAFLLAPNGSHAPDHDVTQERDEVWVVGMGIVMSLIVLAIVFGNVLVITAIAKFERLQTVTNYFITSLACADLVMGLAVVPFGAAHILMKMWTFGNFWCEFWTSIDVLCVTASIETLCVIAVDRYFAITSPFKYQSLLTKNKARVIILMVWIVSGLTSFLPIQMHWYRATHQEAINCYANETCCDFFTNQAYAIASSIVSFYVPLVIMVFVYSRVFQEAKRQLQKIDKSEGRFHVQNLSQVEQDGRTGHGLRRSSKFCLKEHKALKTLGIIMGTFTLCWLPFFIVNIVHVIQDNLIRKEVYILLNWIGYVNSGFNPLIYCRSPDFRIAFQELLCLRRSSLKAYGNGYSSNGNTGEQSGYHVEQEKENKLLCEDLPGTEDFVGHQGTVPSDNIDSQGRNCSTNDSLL

SMILES	Potency [1]	Potency [2]	Potency [3]	Potency [4]	Potency [5]	Potency [6]	Potency [7]	Potency [8]	Potency [9]	Potency [10]	Potency [11]	Potency [12]	Potency [13]	Potency [14]	Potency [15]	Potency [16]	Potency [17]	Potency [18]	Potency [19]	Potency [20]
CC1=Nc2ccc3ccccc3c2C1(C)C	inactive	68.6 µM (active)	38.9 µM (active)	inactive	inactive	inactive	inactive	inactive	inactive	inactive	inactive	–	–	–	–	–	–	–	–	–
CC(C)(C)Cl	inactive	inactive	inactive	inactive	–	inactive	inactive	inactive	inactive	inactive	inactive	inactive	inactive	inactive	inactive	inactive	inactive	inactive	–	–
BrCCOc1ccccc1	inactive	inactive	inactive	inactive	–	inactive	inactive	inactive	inactive	inactive	inactive	inactive	inactive	inactive	inactive	inactive	–	–	–	–
FC1(F)C(F)(F)C(F)(F)C2(F)C(F)(F)C(F)(F)C(F)(F)C(F)(F)C2(F)C1(F)F (stereo not drawn)	inactive	inactive	inactive	inactive	inactive	inactive	inactive	inactive	inactive	inactive	–	inactive	inactive	inactive	inactive	inactive	inactive	inactive	inactive	–
CSc1ccc(Oc2ccc(S(N)(=O)=O)cc2CN(C)C)cc1C	inactive	inactive	inactive	–	–	–	inactive	inactive	inactive	inactive	inactive	inactive	inactive	inactive	inactive	–	–	–	–	inactive
CCCOc1sc(C(=O)N2CCC(c3cc(CN)ccc3F)CC2)c(C)c1Br	17.7 µM (active)	inactive	35.7 µM (active)	inactive	inactive	–	–	–	50.4 µM (active)	inactive	inactive	inactive	–	–	–	–	–	–	–	–
CCCCCCOC(=O)CC(CC(=O)OCCCCCC)(OC(=O)CCC)C(=O)OCCCCCC	inactive	inactive	inactive	inactive	–	inactive	inactive	inactive	inactive	inactive	–	inactive	inactive	inactive	inactive	inactive	inactive	inactive	–	–
CC(C)N(C)C	inactive	inactive	inactive	inactive	inactive	inactive	inactive	inactive	inactive	inactive	inactive	–	inactive	inactive	inactive	inactive	–	inactive	inactive	–
CCCCCCNC(=O)n1cc(F)c(=O)[nH]c1=O	inactive	inactive	inactive	inactive	–	inactive	inactive	–	–	–	–	–	–	inactive	inactive	inactive	inactive	inactive	–	–
CCCCCCCCOC(=O)c1cc(O)c(O)c(O)c1	61.1 µM (active)	inactive	34.7 µM (active)	inactive	inactive	inactive	inactive	–	49 µM (active)	inactive	inactive	inactive	–	inactive	30.6 µM (active)	inactive	–	–	–	–
CC(COc1ccccc1)NN (stereo not drawn)	inactive	inactive	inactive	inactive	inactive	inactive	inactive	inactive	inactive	inactive	inactive	inactive	inactive	inactive	inactive	inactive	–	inactive	inactive	–
OCCOc1cccc(OCCO)c1	inactive	inactive	inactive	–	–	inactive	inactive	inactive	inactive	inactive	inactive	–	inactive	inactive	–	–	–	inactive	–	inactive
N#Cc1ccccc1O	inactive	inactive	inactive	–	–	inactive	–	inactive	inactive	inactive	inactive	inactive	inactive	inactive	inactive	inactive	inactive	inactive	–	inactive
C=Cc1ccc(C=C)cc1	inactive	inactive	inactive	–	–	inactive	–	inactive	inactive	–	inactive	–	inactive	inactive	inactive	inactive	–	inactive	–	inactive
CC(=O)Oc1cccc2c1C(=O)c1c(OC(C)=O)cc(C(=O)O)cc1C2=O	inactive	inactive	inactive	–	–	inactive	inactive	–	inactive	inactive	inactive	inactive	inactive	–	–	inactive	–	–	–	inactive
CC=O	28.6 µM (active)	inactive	inactive	inactive	inactive	47.9 µM (active)	–	–	–	3.5 µM (active)	inactive	inactive	inactive	–	–	inactive	–	inactive	–	–
CCCOc1ccc(S(=O)(=O)N2CCN(CC)CC2)cc1-c1nc2c(CC)n(Cc3ccccn3)nc2c(=O)[nH]1	inactive	inactive	inactive	–	–	inactive	inactive	inactive	inactive	18.8 µM (active)	–	–	inactive	–	–	–	–	inactive	–	inactive
CN[C@@H]1[C@@H](O)[C@@H](O[C@@H]2[C@H](O)[C@H](O[C@H]3OC(CN)=CC[C@H]3N)[C@@H](N)C[C@H]2N)OCC1(C)O (stereo partly drawn)	inactive	inactive	inactive	–	–	inactive	inactive	inactive	–	–	inactive	–	–	inactive	inactive	2.66 µM (active)	–	inactive	–	inactive
CC(C)CO	inactive	inactive	inactive	–	–	inactive	–	inactive	–	–	inactive	–	–	inactive	inactive	inactive	–	–	–	inactive
CC(=O)C(=O)CC(C)C	inactive	inactive	inactive	–	–	–	inactive	inactive	inactive	inactive	inactive	inactive	inactive	inactive	inactive	inactive	inactive	inactive	–	inactive
CC(C)c1ccc2c(c1)CC[C@H]1[C@](C)(CN)CCC[C@]21C	12.2 µM (active)	inactive	11 µM (active)	inactive	inactive	40.8 µM (active)	–	–	49 µM (active)	inactive	inactive	29.8 µM (active)	–	–	–	inactive	–	68.6 µM (active)	inactive	–
O=C(Cl)c1ccc(F)c(Cl)c1	inactive	inactive	inactive	inactive	inactive	inactive	inactive	inactive	inactive	inactive	–	inactive	inactive	inactive	inactive	inactive	–	inactive	inactive	–
CC(C)Nc1ccc(NC(C)C)c2c1C(=O)c1ccccc1C2=O	inactive	inactive	inactive	inactive	inactive	inactive	inactive	–	inactive	inactive	–	inactive	inactive	inactive	inactive	inactive	inactive	inactive	inactive	–
C[C@H]1C[C@H]2[C@@H]3CCC4=CC(=O)C=C[C@]4(C)[C@@]3(Cl)[C@@H](O)C[C@]2(C)[C@@]1(O)C(=O)CO	inactive	inactive	inactive	inactive	inactive	inactive	inactive	inactive	–	–	inactive	–	–	–	–	inactive	–	inactive	inactive	–
